PubChem BioAssay (NCI)
About 79,000 compounds went through this panel and 15% of them were active in at least one assay; those are over-represented in the sample as a whole. A number with no mark means an inactive call. Activity calls are given as the source filed them. Cut-off read from the data, not from the text of the source: active = growth inhibition above about 70%; inactive = the rest.

Tests used:
[1] = NCI Yeast Anticancer Drug Screen. Data for the rad52 strain (AID 147);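 note: 0% = growth of vehicle-treated control cultures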; conditions: S. cerevisiae rad52 mutant growth inhibition, hits give high values
Procedure, shortened: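 Growth of repair-deficient yeast cells was compared between compound-treated and vehicle-treated cultures to give percent inhibition.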

[2] = NCI Yeast Anticancer Drug Screen. Data for the wt1 strain (AID 149);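 note: 0% = growth of vehicle-treated wt1 cultures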; conditions: S. cerevisiae wt1 strain (SPY 50644) growth inhibition, hits give high values
Procedure, shortened: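 Measured: growth of wt1 yeast under compound versus vehicle treatment, reported as inhibition.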

[3] = NCI Yeast Anticancer Drug Screen. Data for the rad50EPP+ strain (AID 151);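 note: 0% = growth of vehicle-treated control cultures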; conditions: S. cerevisiae rad50 mutant strain, hits give high values
Procedure, shortened: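 Measured: growth inhibition of rad50EPP+ yeast. Reference: vehicle-treated controls. Screen uses strains with defined genetic alterations in DNA damage repair or cell cycle control.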

[4] = NCI Yeast Anticancer Drug Screen. Data for the mgt1 strain (AID 153); conditions: S. cerevisiae mgt1 mutant growth inhibition, hits give high values
Procedure, shortened: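 Compounds were applied to mgt1 mutant yeast, and growth was then compared against vehicle-treated control cultures to give percent inhibition.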

[5] = NCI Yeast Anticancer Drug Screen. Data for the rad50 strain (AID 155);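 note: 0% = growth of vehicle-only cultures of the same strain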; conditions: S. cerevisiae rad50 strain growth inhibition, hits give high values
Procedure, shortened: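 Growth of the mutant yeast was measured after compound exposure and referenced to vehicle-treated cultures.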

[6] = NCI Yeast Anticancer Drug Screen. Data for the mec2-1 strain (AID 157); conditions: S. cerevisiae mec2-1 strain, hits give high values
Procedure, shortened: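 Compounds were applied to mec2-1 yeast cells. Their growth was then compared with that of vehicle-treated cultures to give growth inhibition.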

[7] = NCI Yeast Anticancer Drug Screen. Data for the rad14 strain (AID 159);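 note: 0% = growth of vehicle-treated control cultures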; conditions: S. cerevisiae rad14 strain growth inhibition, hits give high values
Procedure, shortened: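 Here, inhibition of yeast growth was measured after compound exposure, using a strain with a genetic defect in DNA damage repair and vehicle-treated cultures as the reference.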

[8] = NCI Yeast Anticancer Drug Screen. Data for the sgs1 mgt1 strain (AID 161);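 note: 0% = growth of cultures given vehicle only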; conditions: S. cerevisiae sgs1 mgt1 strain, hits give high values
Procedure, shortened: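 Yeast cells carrying a defined DNA-repair defect were exposed to test compounds. Growth inhibition was measured relative to vehicle-treated controls.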

[9] = NCI Yeast Anticancer Drug Screen. Data for the CLN2oe strain (AID 163);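 note: 0% = growth of vehicle-only control cultures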; conditions: S. cerevisiae CLN2oe strain, hits give high values
Procedure, shortened: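 Cells of an engineered yeast line with disturbed cell-cycle regulation are treated with compound. Inhibition of growth is then calculated relative to the vehicle-treated reference.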

[10] = NCI Yeast Anticancer Drug Screen. Data for the cln2 rad14 strain (AID 165);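 note: 0% = growth equal to vehicle treated cultures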; conditions: S. cerevisiae cln2 rad14 strain, hits give high values
Procedure, shortened: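 Strain: cln2 rad14 yeast, altered in cell cycle control and DNA damage repair. Read-out: growth inhibition vs vehicle.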

[11] = NCI Yeast Anticancer Drug Screen. Data for the bub3 strain (AID 167); conditions: S. cerevisiae bub3 mutant strain, hits give high values
Procedure, shortened: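 Whole-cell yeast assay. The mutant strain was incubated with compounds, and growth inhibition was determined by comparison with vehicle-treated cells.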

[12] = NCI Yeast Anticancer Drug Screen. Data for the wt2 strain (AID 169);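 note: 0% = growth of vehicle-treated yeast cultures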; conditions: S. cerevisiae wt2 strain growth inhibition, hits give high values
Procedure, shortened: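 Growth of compound-treated yeast is measured and expressed as inhibition relative to vehicle-only controls.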

[13] = NCI Yeast Anticancer Drug Screen. Data for the mlh1 strain (AID 171);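 note: 0% = growth of vehicle-treated control cultures of the same strain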; conditions: S. cerevisiae mlh1 strain growth inhibition, hits give high values
Procedure, shortened: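 Test agents were incubated with yeast bearing a defined DNA damage repair or cell cycle control alteration; values are growth inhibition normalised to vehicle-treated cultures.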

[14] = NCI Yeast Anticancer Drug Screen. Data for the sgs1 strain (AID 173);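 note: 0% = growth of vehicle-only control cultures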; conditions: S. cerevisiae sgs1 mutant, hits give high values
Procedure, shortened: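 Strain with an altered DNA repair or cell cycle pathway exposed to compound. Growth then measured. Value = inhibition versus vehicle control.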

[15] = NCI Yeast Anticancer Drug Screen. Data for the mlh1 rad18 strain (AID 175); conditions: S. cerevisiae mlh1 rad18 strain growth inhibition, hits give high values
Procedure, shortened: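 A repair-deficient yeast strain is exposed to test compound, and growth is scored relative to vehicle-treated controls.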

[16] = NCI Yeast Anticancer Drug Screen. Data for the rad18 strain (AID 177); conditions: S. cerevisiae rad18 mutant growth inhibition, hits give high values
Procedure, shortened: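 DNA-repair-defective yeast; compound treatment; growth inhibition scored against vehicle.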

[17] = at 5.0 µM (retest, dose inferred, filed as 0.5)
[18] = at 50.0 µM (retest, dose inferred, filed as 5.0)

SMILES: COCCOC(=O)CCn1cc(F)c(=O)[nH]c1=O
- growth inhibition ([1]; at 1.2 µM): -1%
- growth inhibition ([1]; at 3.7 µM): -1%
- growth inhibition ([1]; at 11.0 µM): 11%
- growth inhibition ([1]; at 33.0 µM): 31%
- growth inhibition ([1]; at 100.0 µM): 62%
- growth inhibition ([2]; at 1.2 µM): 0%
- growth inhibition ([2]; at 3.7 µM): 3%
- growth inhibition ([2]; at 11.0 µM): 7%
- growth inhibition ([2]; at 33.0 µM): 12%
- growth inhibition ([2]; at 100.0 µM): 23%
- growth inhibition ([3]; at 1.2 µM): -3%
- growth inhibition ([3]; at 3.7 µM): 3%
- growth inhibition ([3]; at 11.0 µM): 27%
- growth inhibition ([3]; at 33.0 µM): 67%
- growth inhibition ([3]; at 100.0 µM): 85% (active)
- growth inhibition ([4]; at 1.2 µM): -1%
- growth inhibition ([4]; at 3.7 µM): 7%
- growth inhibition ([4]; at 11.0 µM): 16%
- growth inhibition ([4]; at 33.0 µM): 48%
- growth inhibition ([4]; at 100.0 µM): 80% (active)
- growth inhibition ([5]; at 1.2 µM): -5%
- growth inhibition ([5]; at 3.7 µM): -11%
- growth inhibition [5, 17]: 24%
- growth inhibition ([5]; at 11.0 µM): 0%
- growth inhibition ([5]; at 33.0 µM): 34%
- growth inhibition [5, 18]: 70% (active)
- growth inhibition ([5]; at 50.0 µM): 64.1%
- growth inhibition ([5]; at 100.0 µM): 61%
- growth inhibition ([6]; at 1.2 µM): -1%
- growth inhibition ([6]; at 3.7 µM): 3%
- growth inhibition [6, 17]: 5%
- growth inhibition ([6]; at 11.0 µM): 13%
- growth inhibition ([6]; at 33.0 µM): 48%
- growth inhibition [6, 18]: 78% (active)
- growth inhibition ([6]; at 50.0 µM): 83.5% (active)
- growth inhibition ([6]; at 100.0 µM): 83% (active)
- growth inhibition ([7]; at 1.2 µM): -3%
- growth inhibition ([7]; at 3.7 µM): 0%
- growth inhibition ([7]; at 11.0 µM): 7%
- growth inhibition ([7]; at 33.0 µM): 14%
- growth inhibition ([7]; at 100.0 µM): 34%
- growth inhibition [8, 17]: 27%
- growth inhibition [8, 18]: 82% (active)
- growth inhibition ([8]; at 50.0 µM): 91.7% (active)
- growth inhibition ([9]; at 1.2 µM): 0%
- growth inhibition ([9]; at 3.7 µM): 4%
- growth inhibition ([9]; at 11.0 µM): 6%
- growth inhibition ([9]; at 33.0 µM): 15%
- growth inhibition ([9]; at 100.0 µM): 19%
- growth inhibition [10, 17]: 22%
- growth inhibition [10, 18]: 40%
- growth inhibition ([10]; at 50.0 µM): 36.8%
- growth inhibition ([11]; at 1.2 µM): 0%
- growth inhibition ([11]; at 3.7 µM): 3%
- growth inhibition [11, 17]: -8%
- growth inhibition ([11]; at 11.0 µM): 7%
- growth inhibition ([11]; at 33.0 µM): 5%
- growth inhibition [11, 18]: 11%
- growth inhibition ([11]; at 50.0 µM): 17.8%
- growth inhibition ([11]; at 100.0 µM): 17%
- growth inhibition ([12]; at 1.2 µM): -1%
- growth inhibition ([12]; at 3.7 µM): 2%
- growth inhibition ([12]; at 11.0 µM): 14%
- growth inhibition ([12]; at 33.0 µM): 48%
- growth inhibition ([12]; at 100.0 µM): 76% (active)
- growth inhibition ([13]; at 1.2 µM): 3%
- growth inhibition ([13]; at 3.7 µM): 9%
- growth inhibition ([13]; at 11.0 µM): 18%
- growth inhibition ([13]; at 33.0 µM): 53%
- growth inhibition ([13]; at 100.0 µM): 77% (active)
- growth inhibition ([14]; at 1.2 µM): 1%
- growth inhibition ([14]; at 3.7 µM): 12%
- growth inhibition ([14]; at 11.0 µM): 36%
- growth inhibition ([14]; at 33.0 µM): 76% (active)
- growth inhibition ([14]; at 100.0 µM): 88% (active)
- growth inhibition [15, 17]: 13%
- growth inhibition [15, 18]: 51%
- growth inhibition ([15]; at 50.0 µM): 62.9%
- growth inhibition ([16]; at 1.2 µM): 1%
- growth inhibition ([16]; at 3.7 µM): 6%
- growth inhibition ([16]; at 11.0 µM): 15%
- growth inhibition ([16]; at 33.0 µM): 32%
- growth inhibition ([16]; at 100.0 µM): 56%
